Bioassay records from PubChem BioAssay.
CYP2C19 activ – activators of human cytochrome P450 2C19. P33261. 96,000 tested, under 10 active. recombinant CYP2C19, luciferin-H EGE luminescence; hits give high values; 0 = fully inhibited enzyme, 1 = untreated enzyme. activation factor at 5 µM;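 active means activation factor of at least 2 at 5 µM in the primary screen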;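 further: 0 = wells with 2.5 mM tranylcypromine and 1 = vehicle-only wells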
CYP2C9 inhib – blocks human cytochrome P450 2C9; CYP2C9 Supersomes, luciferin-H conversion, luminescence; inhibition, % at 5 µM; 20% of 96,000 active;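 active means blocking of liver enzyme CYP2C9 beyond about 50% at 5 µM, limit read from the data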
Target sequence (P11712 whole entry, looked up): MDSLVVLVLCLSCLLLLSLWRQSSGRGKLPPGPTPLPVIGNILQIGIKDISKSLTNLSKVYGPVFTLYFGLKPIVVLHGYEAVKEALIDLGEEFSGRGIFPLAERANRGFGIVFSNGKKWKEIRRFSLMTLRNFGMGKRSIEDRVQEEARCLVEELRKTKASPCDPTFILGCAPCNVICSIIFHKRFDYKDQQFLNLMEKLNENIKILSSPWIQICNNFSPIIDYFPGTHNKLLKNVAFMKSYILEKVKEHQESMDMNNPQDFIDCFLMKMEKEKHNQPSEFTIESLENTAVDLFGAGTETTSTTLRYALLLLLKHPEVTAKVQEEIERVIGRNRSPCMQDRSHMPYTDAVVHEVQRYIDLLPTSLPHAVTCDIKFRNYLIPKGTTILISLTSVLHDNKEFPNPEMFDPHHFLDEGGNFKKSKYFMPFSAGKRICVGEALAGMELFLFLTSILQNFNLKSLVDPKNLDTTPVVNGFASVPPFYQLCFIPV
CYP2C19 inhib – blocks human cytochrome P450 2C19; P33261; CYP2C19 Supersomes, luciferin-H EGE luminescence, 30 min; inhibition, % at 5 µM; 21% of 96,000 active; AID 778;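 active means CYP2C19 inhibition above a set limit at 5 µM in the primary screen, cut at about 50% in these data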;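 further: plate controls were negative control wells for no effect and 2.5 mM tranylcypromine positive control for full effect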
CYP2C9 activ – activators of human CYP2C9 | P11712 | recombinant CYP2C9, luciferin-H conversion, luminescence; hits give high values; factor 1 = untreated enzyme, 0 = blocked | 1.4% of 96,000 active | AID 1024 | activation factor at 5 µM;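 active means activation factor of 2 or more for CYP2C9 at a 5 µM dose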;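 further: 0 = sulfaphenazole-blocked wells and 1 = vehicle-only wells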
EphB4 antag – blocks human EphB4 binding to ephrin-B2; P54760; EphB4 LBD / TNYL-RAW-Alexa532 peptide, fluorescence polarization; inhibition, % at 7 µM; 0.15% of 97,000 active; AID 720;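 active means inhibition above the screen-wide mean inhibition plus 3 SD, cut at about 15% in these data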;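 further: 0% = DMSO wells and 100% = excess unlabeled TNYL-RAW peptide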
Active calls of the source: *; nt = no result given. Hits are enriched below; roughly 27% of the tested compounds scored in any of these assays.

SMILES	CYP2C19 activ	CYP2C9 inhib	CYP2C19 inhib	CYP2C9 activ	EphB4 antag
Cc1ccc(N(CC(=O)NCCc2ccccc2)S(=O)(=O)c2c(C)noc2C)cc1	0.2	34	84*	0.7	7
CC(C)c1ccc(N2CCN(C(=O)c3ccccc3NC(=O)/C=C\C(=O)O)CC2)cc1	1	1	-5	1	4
CSc1nc(-c2ccc(C)cc2)[nH]c1S(=O)(=O)c1ccccc1	0.5	78*	46	0.2	2
CC(=O)NCCOc1c(C)cc(S(N)(=O)=O)cc1C	1.1	-6	-12	1.1	-1
CCn1c(SCC(=O)Nc2ccccc2OC)nc2ccccc2c1=O	0.4	86*	61*	0.1	1
COc1ccc2[nH]c3c(c2c1)CN(C)CC3	1	-7	-5	1.1	-3
O=C(NCc1ccccc1Cl)c1ccc(Cn2cc(C(F)(F)F)ccc2=O)cc1	0.9	14	13	0.9	-2
CCCc1cc(Nc2ccccc2OCC)n2ncnc2n1	0.6	3	40	1	6
Cc1cc(S(=O)(=O)N(C)CCc2ccccc2)ccc1-n1cnnn1	0.4	26	57*	0.7	-1
Cc1cccc(-n2ncc3c(NCc4cccs4)ncnc32)c1	0.9	51*	11	0.5	-3
COc1cccc(C(=O)Oc2c(CN3CCOCC3)cc(Cl)c3cccnc23)c1	0.4	91*	63*	0.1	8
Cc1oc2c(c1C(=O)c1ccc(Cl)cc1)C(=O)C(=O)c1ccccc1-2	0.7	22	28	0.8	5
CC(=O)n1c2ccccc2c2ccccc21	0.5	68*	47	0.3	-1
CC(C)N(CCO)C(=O)C(c1ccccc1)c1ccccc1	0.1	59*	90*	0.4	2
O=C1C2C3C=CC(C3)C2C(=O)N1c1ccncc1 (stereo unspecified)	0.8	28	15	0.7	-6
NS(=O)(=O)c1ccc(Nc2nc(-c3ccc(O)cc3O)cs2)cc1	0.2	68*	79*	0.3	-5
COC(=O)c1c(NC(=O)CN2CCN(Cc3ccc4c(c3)OCO4)CC2)sc(C)c1C	0.5	71*	50*	0.3	0
Cc1ccccc1CN(c1ccc(C(=O)Nc2ccccc2C(=O)NCc2ccco2)cc1)S(C)(=O)=O	0	83*	99*	0.2	-5
Cc1cccc2cc(C(c3nnnn3Cc3ccccc3)N3CCN(C)CC3)c(=O)[nH]c12 (stereo unspecified)	1	2	2	1	nt
O=C(CSc1nc(Nc2ccccc2)nc(N2CCOCC2)n1)N1CCCC1	1	25	4	0.8	1
Oc1ccc(-c2nc3cnccn3c2Nc2ccc3c(c2)OCCO3)cc1	0	96*	98*	0	-4
Cc1ccc2c(c1)CN1CN2Cc2cc(C)ccc21	0.5	42	54*	0.6	nt
O=C1C(Cl)=C(NCC2CCCO2)C(=O)N1CCc1ccccc1 (stereo unspecified)	0.2	66*	82*	0.3	-1
CN(C)CC(C)(C)CNS(=O)(=O)c1ccc(Cl)c(Cl)c1	0.2	50*	83*	0.5	1
COc1ccc(C(=O)O/N=C(\C)c2ccccc2)cc1	0.5	88*	52*	0.1	-1
SMILES	CYP2C19 activ	CYP2C9 inhib	CYP2C19 inhib	CYP2C9 activ	EphB4 antag
COc1ccc(NC(=O)CC2Sc3ncnn3C2=O)cc1 (stereo unspecified)	1	-8	-4	1.1	3
Cc1ccc(SCCNC(=O)c2cccc([N+](=O)[O-])c2C)cc1	0.8	30	23	0.7	4
Cc1ccc(N2CC(C(=O)OCC(=O)C(C)(C)C)CC2=O)cc1C (stereo unspecified)	0.9	-50	7	1.5	-5
Cc1cc(NC(=O)CCC(=O)N(c2cccnc2)C(C(=O)NC2CCCC2)c2ccccc2)no1 (stereo unspecified)	1	-2	-4	1	nt
Cc1ccc(CNCC(O)(c2ccc(F)cc2)c2ccc(F)cc2)cc1	0.7	24	31	0.8	0
Cc1nc(NC(=O)CSc2nnc(C)n2CC2CCCO2)sc1C (stereo unspecified)	1.2	-13	-15	1.1	-1
CCc1nc2ccc(C)cc2c(C(=O)NC2CCCCC2C)c1C (stereo unspecified)	0.8	71*	21	0.3	6
Cc1ccc(-n2ncc3c(=O)n(Cc4ccccn4)cnc32)cc1C	1	8	0	0.9	-10
CC(C)NC(=O)CC(c1ccccc1)c1cc(Br)ccc1O (stereo unspecified)	0	90*	95*	0.1	0
CSc1nsc(SCC(=O)Nc2ccccn2)n1	0.8	-2	22	1	3
CCn1cc(C(=O)Nc2nnc(C)s2)c(=O)c2cc(F)c(N3CCN(C(=O)c4ccco4)CC3)cc21	nt	nt	nt	nt	-8
O=C(O)C1C(c2ccccc2)C(C(=O)Oc2ccccc2)C1c1ccccc1 (stereo unspecified)	1.1	2	-6	1	7
O/N=C(\c1ccc(Cl)cc1)c1ncc(C(F)(F)F)cc1Cl	0	86*	98*	0.1	3
O=C(Nc1ccc(SC(F)F)cc1)C1=COCCO1	1	-9	4	1.1	-8
Cc1ccc(S(=O)(=O)N2CCC[C@H]2C(=O)OC(C)C(=O)Nc2ncc(Cl)cc2Cl)cc1 (stereo partly specified)	0.3	-23	71*	1.2	3
O=c1c2ccccc2nnn1Cc1ccccn1	1	-10	-3	1.1	1
O=C1CC(c2ccccc2)C(C(=O)O)N1 (stereo unspecified)	0.8	-55	21	1.6	-11
O=C(COC(=O)C1CCC1)Nc1ccc(OC(F)F)cc1	0.1	12	86*	0.9	nt
O=S(=O)(Nc1ccc2c(c1)OCO2)c1ccc(Br)s1	0.2	96*	78*	0	1
Cc1cccc(N2CCN(C(=O)CSCc3c(C)noc3C)CC2)c1C	0.9	33	8	0.7	-5
Cc1cc(C)nc(NS(=O)(=O)c2ccc(NC(=O)c3ccc4c(c3)OCO4)cc2)n1	0.9	52*	9	0.5	nt
CC1CCN(S(=O)(=O)c2ccc(NC(=O)CN3CCN(C)CC3)cc2)CC1	1	-7	-2	1.1	6
CN1CCN(CC#CCC(O)(c2ccccc2)C2CCCC2)CC1 (stereo unspecified)	nt	nt	nt	nt	-3
Cc1cc(NS(=O)(=O)N(C)C)ccc1C(C)C	0.1	77*	90*	0.2	0
CCn1c2ccccc2c2cc(/C=N/n3c(C)nnc3C)ccc21	0.9	-21	7	1.2	2
Clc1ccc(Cc2noc(Cc3ccccc3)n2)cc1Cl	0.9	-12	15	1.1	-6
O=c1[nH]c2cc3c(cc2cc1CN(CCCO)Cc1nnnn1Cc1ccc(F)cc1)OCO3	0.8	13	18	0.9	-5
O=C(COc1cccc2ccccc12)NNC(=O)Nc1ccccc1	0.5	-104	53*	2*	2
COc1ccc(C2C=C(c3ccc(Br)cc3)Nc3nc(N4C(=O)CCC4=O)nn32)cc1 (stereo unspecified)	0.6	34	37	0.7	-1
O=C(NCCn1ccc2ccccc21)c1ccc(S(=O)(=O)N2CCOCC2)cc1	1.1	22	-10	0.8	nt
